# Measured values taken from publication PMC7862700, “An all-to-all approach to the identification of sequence-specific readers for epigenetic DNA modifications on cytosine”.
# Tests used:
# Assay in all cases: DAPPL (digital affinity profiling via proximity ligation, sequencing); 10 mM Tris-HCl pH 7.5, 50 mM NaCl, 1 mM DTT, 4% glycerol, room temperature, 30 min; GST-TFs on glutathione beads, 16-mer random dsDNA library, 0.1% formaldehyde crosslink after washing; high values mean tight binding
# Conditions in all cases: protein: recombinant; tags: N-terminal GST; dsDNA, one strand shown
# FLI1 = molecular target: T1, FLI1 (Homo sapiens, UniProt Q01543 1-452)
# T1 sequence: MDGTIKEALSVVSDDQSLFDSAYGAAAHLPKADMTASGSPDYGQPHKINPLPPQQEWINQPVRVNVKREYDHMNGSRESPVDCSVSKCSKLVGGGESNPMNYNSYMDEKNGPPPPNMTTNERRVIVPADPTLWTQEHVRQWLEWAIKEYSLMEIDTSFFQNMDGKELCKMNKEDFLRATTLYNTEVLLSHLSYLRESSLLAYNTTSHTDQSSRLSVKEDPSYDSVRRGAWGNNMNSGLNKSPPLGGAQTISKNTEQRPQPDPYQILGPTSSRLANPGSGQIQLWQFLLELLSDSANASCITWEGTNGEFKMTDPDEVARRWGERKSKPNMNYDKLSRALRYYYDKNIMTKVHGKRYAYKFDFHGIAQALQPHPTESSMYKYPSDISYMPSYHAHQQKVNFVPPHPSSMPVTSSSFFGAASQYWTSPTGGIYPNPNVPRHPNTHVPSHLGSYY
# In short: (§1)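 Sequencing on an Illumina NextSeq500 followed washing, crosslinking with 0.1% formaldehyde, proximity ligation (BsaI/T4 ligase, 1 h, 37 °C) and PCR amplification of pools that had been incubated for 30 min at room temperature with 200 nmole of a random double-stranded 16-mer DNA library in Tris/NaCl/DTT/glycerol buffer. Each pool held DNA-barcoded human transcription factors, expressed in yeast as GST fusions and captured on glutathione beads, plus a tag-only sample. Binding signal is a hexamer's read frequency for a factor divided by its frequency in the tag-only sample.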
# ELK1 = molecular target: T2, ELK1 (Homo sapiens, UniProt P19419 1-428)
# T2 sequence: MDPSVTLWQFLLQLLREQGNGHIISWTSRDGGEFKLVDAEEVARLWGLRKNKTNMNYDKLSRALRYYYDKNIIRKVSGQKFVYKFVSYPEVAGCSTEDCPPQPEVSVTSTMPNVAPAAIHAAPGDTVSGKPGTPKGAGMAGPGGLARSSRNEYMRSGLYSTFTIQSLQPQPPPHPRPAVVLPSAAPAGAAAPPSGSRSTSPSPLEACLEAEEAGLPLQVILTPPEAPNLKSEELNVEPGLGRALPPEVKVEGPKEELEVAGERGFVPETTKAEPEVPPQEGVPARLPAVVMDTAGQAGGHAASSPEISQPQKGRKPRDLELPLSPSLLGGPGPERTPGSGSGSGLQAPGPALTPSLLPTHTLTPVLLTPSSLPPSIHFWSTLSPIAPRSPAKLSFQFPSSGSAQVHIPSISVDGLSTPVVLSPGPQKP
# In short: as §1
# GABPA = molecular target: T3, GABPA (Homo sapiens, UniProt Q06546 1-454)
# T3 sequence: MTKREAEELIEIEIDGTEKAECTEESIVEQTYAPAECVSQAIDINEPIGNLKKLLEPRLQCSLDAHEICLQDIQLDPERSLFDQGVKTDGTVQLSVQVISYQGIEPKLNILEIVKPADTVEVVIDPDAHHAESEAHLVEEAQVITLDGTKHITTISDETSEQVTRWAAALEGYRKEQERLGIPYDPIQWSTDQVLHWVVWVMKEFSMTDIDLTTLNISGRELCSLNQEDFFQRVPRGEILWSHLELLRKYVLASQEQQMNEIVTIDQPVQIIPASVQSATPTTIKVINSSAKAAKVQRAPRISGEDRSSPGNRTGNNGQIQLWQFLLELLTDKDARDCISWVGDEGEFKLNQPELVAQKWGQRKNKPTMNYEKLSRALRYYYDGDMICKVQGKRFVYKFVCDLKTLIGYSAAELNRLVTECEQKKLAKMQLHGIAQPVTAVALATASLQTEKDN
# In short: as §1
# ERG = molecular target: T4, ERG (Homo sapiens, UniProt P11308 1-479)
# T4 sequence: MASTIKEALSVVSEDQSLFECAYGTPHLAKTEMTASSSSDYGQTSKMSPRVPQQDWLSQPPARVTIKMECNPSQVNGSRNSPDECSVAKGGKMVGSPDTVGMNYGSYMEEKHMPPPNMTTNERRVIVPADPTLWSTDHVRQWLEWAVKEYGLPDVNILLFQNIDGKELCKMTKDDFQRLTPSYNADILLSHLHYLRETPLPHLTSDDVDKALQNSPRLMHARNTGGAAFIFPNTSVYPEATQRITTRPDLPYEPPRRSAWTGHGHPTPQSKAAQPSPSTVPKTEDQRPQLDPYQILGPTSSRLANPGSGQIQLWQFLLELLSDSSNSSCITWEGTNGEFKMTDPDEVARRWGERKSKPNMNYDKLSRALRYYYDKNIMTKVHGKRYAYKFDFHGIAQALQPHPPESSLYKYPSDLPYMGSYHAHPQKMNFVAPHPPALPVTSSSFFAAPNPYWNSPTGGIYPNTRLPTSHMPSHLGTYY
# In short: as §1
# ELF1 = ELF1 (Homo sapiens, UniProt P32519 1-619)
# ELF1, sequence (P32519 whole entry): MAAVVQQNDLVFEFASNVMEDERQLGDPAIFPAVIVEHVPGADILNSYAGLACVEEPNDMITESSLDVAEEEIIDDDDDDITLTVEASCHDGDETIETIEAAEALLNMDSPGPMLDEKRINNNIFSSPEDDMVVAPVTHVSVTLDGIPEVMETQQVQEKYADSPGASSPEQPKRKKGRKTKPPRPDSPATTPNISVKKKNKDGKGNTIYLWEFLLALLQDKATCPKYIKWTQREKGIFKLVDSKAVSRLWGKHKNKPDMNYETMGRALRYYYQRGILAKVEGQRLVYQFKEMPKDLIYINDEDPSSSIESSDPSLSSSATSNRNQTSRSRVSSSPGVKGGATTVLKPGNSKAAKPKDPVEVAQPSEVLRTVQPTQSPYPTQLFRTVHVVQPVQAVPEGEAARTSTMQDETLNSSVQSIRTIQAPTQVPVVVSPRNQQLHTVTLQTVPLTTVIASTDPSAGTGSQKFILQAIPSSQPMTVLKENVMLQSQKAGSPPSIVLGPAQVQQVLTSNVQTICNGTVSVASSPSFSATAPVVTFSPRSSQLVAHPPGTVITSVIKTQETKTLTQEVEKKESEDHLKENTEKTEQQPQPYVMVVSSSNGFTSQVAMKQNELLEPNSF
# In short: as §1
# EHF = molecular target: T5, EHF (Homo sapiens, UniProt Q9NZC4 1-300)
# T5 sequence: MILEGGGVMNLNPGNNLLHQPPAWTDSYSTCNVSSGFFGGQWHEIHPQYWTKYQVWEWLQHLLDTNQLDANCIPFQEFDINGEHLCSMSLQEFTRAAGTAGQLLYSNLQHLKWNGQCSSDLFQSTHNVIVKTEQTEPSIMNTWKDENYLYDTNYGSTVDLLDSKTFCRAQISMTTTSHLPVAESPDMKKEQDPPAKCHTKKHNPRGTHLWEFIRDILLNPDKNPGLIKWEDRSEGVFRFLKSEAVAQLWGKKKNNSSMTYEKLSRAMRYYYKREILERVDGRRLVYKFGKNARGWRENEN
# In short: as §1
# SPI1 = SPI1 (Homo sapiens, UniProt P17947 1-270)
# In short: as §1
# SPIB = SPIB (Homo sapiens, UniProt Q01892 1-262)
# SPIB, sequence (Q01892 whole entry): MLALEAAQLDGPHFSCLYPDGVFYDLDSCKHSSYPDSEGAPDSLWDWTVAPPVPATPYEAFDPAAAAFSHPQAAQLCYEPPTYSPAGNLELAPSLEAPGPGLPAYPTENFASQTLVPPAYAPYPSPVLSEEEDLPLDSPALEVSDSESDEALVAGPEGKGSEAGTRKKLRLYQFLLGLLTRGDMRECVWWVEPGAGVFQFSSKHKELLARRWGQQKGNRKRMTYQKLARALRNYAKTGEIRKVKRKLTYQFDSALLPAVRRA
# In short: as §1
# ELK3 = molecular target: T6, ELK3 (Homo sapiens, UniProt P41970 1-407)
# T6 sequence: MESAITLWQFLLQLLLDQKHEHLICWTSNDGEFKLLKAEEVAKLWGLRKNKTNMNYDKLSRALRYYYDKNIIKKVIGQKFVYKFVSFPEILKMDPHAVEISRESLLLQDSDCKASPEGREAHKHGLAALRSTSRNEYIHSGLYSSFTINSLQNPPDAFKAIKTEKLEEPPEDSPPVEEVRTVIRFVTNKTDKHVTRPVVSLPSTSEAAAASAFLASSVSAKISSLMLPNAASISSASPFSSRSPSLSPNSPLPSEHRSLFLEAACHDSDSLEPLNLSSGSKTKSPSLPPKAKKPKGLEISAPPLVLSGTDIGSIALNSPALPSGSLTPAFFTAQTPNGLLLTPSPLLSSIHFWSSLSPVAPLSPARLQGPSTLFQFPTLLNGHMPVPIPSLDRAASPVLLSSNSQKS
# In short: as §1
sequence,measurement,setting,value
ACCCTA,binding signal,FLI1,"1.19 fold enrichment (6-mer frequency, TF over GST control)"
same,binding signal,ELK1,"1.36 fold enrichment (6-mer frequency, TF over GST control)"
same,binding signal,GABPA,"1.25 fold enrichment (6-mer frequency, TF over GST control)"
same,binding signal,ERG,"1.18 fold enrichment (6-mer frequency, TF over GST control)"
same,binding signal,ELF1,"1.32 fold enrichment (6-mer frequency, TF over GST control)"
same,binding signal,EHF,"1.09 fold enrichment (6-mer frequency, TF over GST control)"
same,binding signal,SPI1,"1.19 fold enrichment (6-mer frequency, TF over GST control)"
same,binding signal,SPIB,"1.16 fold enrichment (6-mer frequency, TF over GST control)"
same,binding signal,ELK3,"1.29 fold enrichment (6-mer frequency, TF over GST control)"
